# Source: PubChem BioAssay (EPA / NIEHS)
# Inconclusive results are not listed. Active and inactive are the calls of the source. How the source made its calls: active means hit-call score of the fitted dose curve at least 0.9, where 1 is the maximum; inconclusive means response in the unintended direction; inactive means score below 0.9.
# Assays:
# [1] = target: human Phosphodiesterase 5 (PDE5), PDE5A (gene 8654) (UniProt O76074); assay: NVS_ENZ_hPDE5: NovaScreen (NVS) Enzymatic Assay for human Phosphodiesterase 5 (PDE5) (AID 2283194)
# In short: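 Screening began in duplicate at 25 uM, with actives taken into concentration-response. Enzyme activity of recombinant PDE5 toward its substrate was measured at 1 h by fluorescence mobility-shift detection, relative to DMSO controls.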
# [2] = target: human Protein Tyrosine Phosphatase Non-receptor Type 9 (PTPN9), PTPN9 (gene 5780) (UniProt P43378); assay: NVS_ENZ_hPTPN9: NovaScreen (NVS) Enzymatic Assay for human Protein Tyrosine Phosphatase Non-receptor Type 9 (PTPN9) (AID 2283209)
# In short: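 Sf9-expressed enzyme in a cell-free assay, fluorescence read 1.33 h after dosing with mobility-shift separation of substrate and product. Tested at 25 uM in duplicate, then up to 50 uM; signal loss versus DMSO.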
# [3] = target: PPP2CA (gene 5515) (UniProt P67775); assay: NVS_ENZ_hPPP2CA: NovaScreen (NVS) Enzymatic Assay for human Protein Phosphatase 2 Aatalytic subunit Alpha (PPP2CA) (AID 2283199)
# In short: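 Cell-free phosphatase activity: fluorescent substrate turnover by recombinant human enzyme, resolved by mobility shift at 1.33 h. Compounds passing the 25 uM duplicate primary screen were rerun in singleton series with a 50 uM top concentration.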
# [4] = target: human Protein Tyrosine Phosphatase Receptor Type M (PTPRM), PTPRM (gene 5797) (UniProt P28827); assay: NVS_ENZ_hPTPRM: NovaScreen (NVS) Enzymatic Assay for human Protein Tyrosine Phosphatase Receptor Type M (PTPRM) (AID 2283215)
# In short: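 Read-out is fluorescence after electrophoretic separation of substrate and product, taken 1.33 h post-dosing with recombinant enzyme. Compounds screened at 25 uM in duplicate, then concentration series for actives; activity as signal loss relative to DMSO.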
# [5] = target: human Protein Tyrosine Phosphatase Receptor Type C (PTPRC), PTPRC (gene 5788) (UniProt P08575); assay: NVS_ENZ_hPTPRC: NovaScreen (NVS) Enzymatic Assay for human Protein Tyrosine Phosphatase Receptor Type C (PTPRC) (AID 2283212)
# In short: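 Absorbance-based phosphatase activity of human PTPRC protein extracted from yeast was measured 1 h post-dosing. Compounds first tested at 25 uM in duplicate, then those passing threshold in singleton concentration series to 50 uM.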
# [6] = target: Tyrosine-protein phosphatase non-receptor type 13 (Homo sapiens) (UniProt Q12923); assay: NVS_ENZ_hPTPN13: NovaScreen (NVS) Enzymatic Assay for human Protein Tyrosine Phosphatase Non-receptor Type 13 (PTPN13) (AID 2283205)
# In short: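 Screened first at a single 25 uM in duplicate; compounds passing the threshold (e.g. 30% inhibition) were rerun in concentration series, top 50 uM. Recombinant enzyme, fluorescent substrate, mobility-shift separation, 0.5 h read. Data fitted as inhibition relative to DMSO.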
# [7] = target: human Phosphatase and Tensin Homolog (PTEN), PTEN (gene 5728) (UniProt P60484); assay: NVS_ENZ_hPTEN: NovaScreen (NVS) Enzymatic Assay for human Phosphatase and Tensin Homolog (PTEN) (AID 2283203)
# In short: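 Loss of fluorescent product signal after mobility-shift separation reports PTEN activity, recombinant human enzyme, 1 h after compound addition. Single 25 uM duplicate screen, then concentration-response on actives; DMSO baseline.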
# [8] = target: human Protein Tyrosine Phosphatase Non-receptor Type 2 (PTPN2), PTPN2 (gene 5771) (UniProt P17706); assay: NVS_ENZ_hPTPN2: NovaScreen (NVS) Enzymatic Assay for human Protein Tyrosine Phosphatase Non-receptor Type 2 (PTPN2) (AID 2283207)
# In short: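 Activity measured as fluorescence after mobility-shift separation of substrate and product, 1 h after compound. Duplicate single-point 25 uM primary testing, concentration series for actives; inhibition scored as signal loss relative to DMSO baseline.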
# [9] = target: cAMP-dependent protein kinase catalytic subunit alpha (Homo sapiens) (UniProt P17612); assay: NVS_ENZ_hPKA: NovaScreen (NVS) Enzymatic Assay for human Protein Kinase A (PKA) (AID 2283192)
# In short: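 Cell-free kinase activity read by fluorescence after mobility-shift separation of substrate and product, 1 h post-dosing. Single-concentration duplicate screen (25 uM) preceded singleton concentration series (top 50 uM); loss of signal versus DMSO.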
# [10] = target: Tyrosine-protein phosphatase non-receptor type 12 (Homo sapiens) (UniProt Q05209); assay: NVS_ENZ_hPTPN12: NovaScreen (NVS) Enzymatic Assay for human Protein Tyrosine Phosphatase Non-receptor Type 12 (PTPN12) (AID 2283204)
# In short: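 Single-concentration duplicates (25 uM) preceded singleton concentration-response up to 50 uM for chemicals passing threshold. Cell-free recombinant PTPN12 activity was read 1.33 h after dosing via fluorescence after mobility-shift separation; loss of signal versus DMSO.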
# [11] = target: human Protein Tyrosine Phosphatase Receptor Type F (PTPRF), PTPRF (gene 5792) (UniProt P10586); assay: NVS_ENZ_hPTPRF: NovaScreen (NVS) Enzymatic Assay for human Protein Tyrosine Phosphatase Receptor Type F (PTPRF) (AID 2283213)
# In short: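 Cell-free fluorescence enzyme assay with recombinant protein and substrate; product separated by electrophoretic mobility shift. Read 1 h after dosing, single 25 uM duplicate screen, then concentration-response up to 50 uM; loss of signal vs DMSO.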
# [12] = target: human Protein Tyrosine Phosphatase Non-receptor Type 1 (PTPN1), PTPN1 (gene 5770) (UniProt P18031); assay: NVS_ENZ_hPTPN1: NovaScreen (NVS) Enzymatic Assay for human Protein Tyrosine Phosphatase Non-receptor Type 1 (PTPN1) (AID 2283201)
# In short: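 Chemicals were first tested in duplicate at 25 uM, and those passing threshold went on to singleton concentration series topping at 50 uM. Recombinant enzyme, specific substrate, product separated by mobility shift, fluorescence read at 1.33 h; activity loss relative to DMSO.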
# [13] = target: Tyrosine-protein phosphatase non-receptor type 11 (Homo sapiens) (UniProt Q06124); assay: NVS_ENZ_hPTPN11: NovaScreen (NVS) Enzymatic Assay for human Protein Tyrosine Phosphatase Non-receptor Type 11 (PTPN11) (AID 2283202)
# In short: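 Compounds first tested in duplicate at 25 uM; those reaching ~30% inhibition rerun in singleton concentration-response, top 50 uM. Phosphatase activity measured after 0.5 h by fluorescence with mobility-shift separation, relative to DMSO.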
# [14] = target: human Raf-1 Proto-Oncogene, serine/threonine Kinase (RAF1), RAF1 (gene 5894) (UniProt P04049); assay: NVS_ENZ_hRAF1: NovaScreen (NVS) Enzymatic Assay for human Raf-1 Proto-Oncogene, serine/threonine Kinase (RAF1) (AID 2283216)
# In short: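 Single-point screening at 25 uM (duplicate), followed by singleton concentration-response to 50 uM maximum for chemicals exceeding threshold. Enzyme activity from fluorescent substrate-product mobility-shift separation after 1 h, relative to DMSO.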
# [15] = target: human Phosphodiesterase 10 (PDE10), PDE10A (gene 10846) (UniProt Q9Y233); assay: NVS_ENZ_hPDE10: NovaScreen (NVS) Enzymatic Assay for human Phosphodiesterase 10 (PDE10) (AID 2283195)
# In short: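 Biochemical single-readout PDE10A assay, cell-free, extracted protein. Compounds first screened at 25 uM in duplicate, hits then titrated to 50 uM max. Activity measured after 1 h; loss-of-signal fitted against DMSO negative control.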
# [16] = target: human Phosphoinositide 3-kinase alpha (PI3Ka), PIK3CA (gene 5290) (UniProt P42336); assay: NVS_ENZ_hPI3Ka: NovaScreen (NVS) Enzymatic Assay for human Phosphoinositide 3-kinase alpha (PI3Ka) (AID 2283196)
# In short: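 Duplicate single-point screen (25 uM), then singleton dose-response (max 50 uM) for compounds meeting the threshold. Cell-free kinase reaction, 1 h; fluorescent mobility-shift readout.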
# [17] = target: human Protein Tyrosine Phosphatase Non-receptor Type 4 (PTPN4), PTPN4 (gene 5775) (UniProt P29074); assay: NVS_ENZ_hPTPN4: NovaScreen (NVS) Enzymatic Assay for human Protein Tyrosine Phosphatase Non-receptor Type 4 (PTPN4) (AID 2283208)
# In short: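 Screened in duplicate at 25 uM, with hits then titrated to a top concentration of 50 uM. Recombinant Sf9-derived PTPN4 turnover was read by fluorescence with electrophoretic separation, 1.33 h after compound addition. DMSO served as baseline.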
# [18] = target: human Protein Phosphatase, Mg2+/Mn2+ Dependent 1A (PPM1A), PPM1A (gene 5494) (UniProt P35813); assay: NVS_ENZ_hPPM1A: NovaScreen (NVS) Enzymatic Assay for human Protein Phosphatase, Mg2+/Mn2+ Dependent 1A (PPM1A) (AID 2283198)
# In short: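 Primary screen in duplicate at 25 uM, with actives then titrated to a maximum of 50 uM. Recombinant PPM1A dephosphorylation of fluorescent substrate measured at 1 h, with substrate and product separated by mobility shift; inhibition fitted against DMSO.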
# [19] = target: Serine/threonine-protein phosphatase PP1-alpha catalytic subunit (Homo sapiens) (UniProt P62136); assay: NVS_ENZ_hPPP1CA: NovaScreen (NVS) Enzymatic Assay for human Protein Phosphatase 1 Aatalytic subunit Alpha (PPP1CA) (AID 2283200)
# In short: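 Chemicals were first screened in duplicate at 25 uM, and those passing threshold (e.g. 30% inhibition) were run as concentration series to 50 uM. Cell-free recombinant protein, 1.33 h read, fluorescent substrate/product mobility-shift detection, normalised to DMSO.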
# [20] = target: human Rho Associated Coiled-coil Containing Protein Kinase 1 (ROCK1), ROCK1 (gene 6093) (UniProt Q13464); assay: NVS_ENZ_hROCK1: NovaScreen (NVS) Enzymatic Assay for human Rho Associated Coiled-coil Containing Protein Kinase 1 (ROCK1) (AID 2283214)
# In short: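 Compounds first run in duplicate at 25 uM against recombinant human ROCK1, then followed in concentration series. Kinase activity was read 1 h post-dosing by fluorescence with mobility-shift separation, as signal loss relative to DMSO.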
# Sequence of human Protein Tyrosine Phosphatase Non-receptor Type 9 (PTPN9), PTPN9 (gene 5780) (P43378 whole entry, looked up): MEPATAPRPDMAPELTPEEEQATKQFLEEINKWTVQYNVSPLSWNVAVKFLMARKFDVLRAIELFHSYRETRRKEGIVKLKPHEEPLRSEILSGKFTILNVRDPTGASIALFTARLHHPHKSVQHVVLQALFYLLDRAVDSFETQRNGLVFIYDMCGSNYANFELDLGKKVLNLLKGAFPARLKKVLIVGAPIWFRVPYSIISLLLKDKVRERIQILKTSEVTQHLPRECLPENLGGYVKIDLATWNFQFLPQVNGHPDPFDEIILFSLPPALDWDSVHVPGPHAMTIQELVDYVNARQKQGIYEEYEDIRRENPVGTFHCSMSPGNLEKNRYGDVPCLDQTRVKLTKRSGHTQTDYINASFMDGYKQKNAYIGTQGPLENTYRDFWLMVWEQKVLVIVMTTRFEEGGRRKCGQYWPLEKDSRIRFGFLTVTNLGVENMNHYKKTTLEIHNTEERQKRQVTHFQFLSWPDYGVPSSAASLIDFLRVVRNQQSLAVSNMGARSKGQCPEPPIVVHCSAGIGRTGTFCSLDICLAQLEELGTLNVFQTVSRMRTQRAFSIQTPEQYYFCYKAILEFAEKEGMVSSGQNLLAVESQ
# Sequence of Tyrosine-protein phosphatase non-receptor type 12 (Homo sapiens) (Q05209 whole entry, looked up): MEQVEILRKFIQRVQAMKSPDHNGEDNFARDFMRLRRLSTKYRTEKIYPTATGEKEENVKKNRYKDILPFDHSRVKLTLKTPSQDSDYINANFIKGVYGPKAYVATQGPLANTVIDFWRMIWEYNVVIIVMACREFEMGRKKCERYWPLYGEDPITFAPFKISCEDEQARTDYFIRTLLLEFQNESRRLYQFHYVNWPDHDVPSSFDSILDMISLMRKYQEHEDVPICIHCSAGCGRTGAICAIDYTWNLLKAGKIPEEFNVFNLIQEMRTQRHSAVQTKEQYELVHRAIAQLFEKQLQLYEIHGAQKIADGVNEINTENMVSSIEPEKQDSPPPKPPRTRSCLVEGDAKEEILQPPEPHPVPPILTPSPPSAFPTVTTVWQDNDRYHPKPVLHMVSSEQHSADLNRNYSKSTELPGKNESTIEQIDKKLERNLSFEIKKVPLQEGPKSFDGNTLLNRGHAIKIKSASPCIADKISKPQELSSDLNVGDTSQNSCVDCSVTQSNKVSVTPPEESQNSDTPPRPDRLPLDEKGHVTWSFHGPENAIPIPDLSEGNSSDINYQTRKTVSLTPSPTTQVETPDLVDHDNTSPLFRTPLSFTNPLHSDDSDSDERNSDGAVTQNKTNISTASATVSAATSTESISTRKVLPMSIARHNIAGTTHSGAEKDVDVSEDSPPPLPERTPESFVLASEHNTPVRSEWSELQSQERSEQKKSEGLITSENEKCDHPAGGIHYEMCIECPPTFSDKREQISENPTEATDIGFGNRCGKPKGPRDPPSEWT
# Sequence of Tyrosine-protein phosphatase non-receptor type 13 (Homo sapiens) (Q12923 whole entry, looked up): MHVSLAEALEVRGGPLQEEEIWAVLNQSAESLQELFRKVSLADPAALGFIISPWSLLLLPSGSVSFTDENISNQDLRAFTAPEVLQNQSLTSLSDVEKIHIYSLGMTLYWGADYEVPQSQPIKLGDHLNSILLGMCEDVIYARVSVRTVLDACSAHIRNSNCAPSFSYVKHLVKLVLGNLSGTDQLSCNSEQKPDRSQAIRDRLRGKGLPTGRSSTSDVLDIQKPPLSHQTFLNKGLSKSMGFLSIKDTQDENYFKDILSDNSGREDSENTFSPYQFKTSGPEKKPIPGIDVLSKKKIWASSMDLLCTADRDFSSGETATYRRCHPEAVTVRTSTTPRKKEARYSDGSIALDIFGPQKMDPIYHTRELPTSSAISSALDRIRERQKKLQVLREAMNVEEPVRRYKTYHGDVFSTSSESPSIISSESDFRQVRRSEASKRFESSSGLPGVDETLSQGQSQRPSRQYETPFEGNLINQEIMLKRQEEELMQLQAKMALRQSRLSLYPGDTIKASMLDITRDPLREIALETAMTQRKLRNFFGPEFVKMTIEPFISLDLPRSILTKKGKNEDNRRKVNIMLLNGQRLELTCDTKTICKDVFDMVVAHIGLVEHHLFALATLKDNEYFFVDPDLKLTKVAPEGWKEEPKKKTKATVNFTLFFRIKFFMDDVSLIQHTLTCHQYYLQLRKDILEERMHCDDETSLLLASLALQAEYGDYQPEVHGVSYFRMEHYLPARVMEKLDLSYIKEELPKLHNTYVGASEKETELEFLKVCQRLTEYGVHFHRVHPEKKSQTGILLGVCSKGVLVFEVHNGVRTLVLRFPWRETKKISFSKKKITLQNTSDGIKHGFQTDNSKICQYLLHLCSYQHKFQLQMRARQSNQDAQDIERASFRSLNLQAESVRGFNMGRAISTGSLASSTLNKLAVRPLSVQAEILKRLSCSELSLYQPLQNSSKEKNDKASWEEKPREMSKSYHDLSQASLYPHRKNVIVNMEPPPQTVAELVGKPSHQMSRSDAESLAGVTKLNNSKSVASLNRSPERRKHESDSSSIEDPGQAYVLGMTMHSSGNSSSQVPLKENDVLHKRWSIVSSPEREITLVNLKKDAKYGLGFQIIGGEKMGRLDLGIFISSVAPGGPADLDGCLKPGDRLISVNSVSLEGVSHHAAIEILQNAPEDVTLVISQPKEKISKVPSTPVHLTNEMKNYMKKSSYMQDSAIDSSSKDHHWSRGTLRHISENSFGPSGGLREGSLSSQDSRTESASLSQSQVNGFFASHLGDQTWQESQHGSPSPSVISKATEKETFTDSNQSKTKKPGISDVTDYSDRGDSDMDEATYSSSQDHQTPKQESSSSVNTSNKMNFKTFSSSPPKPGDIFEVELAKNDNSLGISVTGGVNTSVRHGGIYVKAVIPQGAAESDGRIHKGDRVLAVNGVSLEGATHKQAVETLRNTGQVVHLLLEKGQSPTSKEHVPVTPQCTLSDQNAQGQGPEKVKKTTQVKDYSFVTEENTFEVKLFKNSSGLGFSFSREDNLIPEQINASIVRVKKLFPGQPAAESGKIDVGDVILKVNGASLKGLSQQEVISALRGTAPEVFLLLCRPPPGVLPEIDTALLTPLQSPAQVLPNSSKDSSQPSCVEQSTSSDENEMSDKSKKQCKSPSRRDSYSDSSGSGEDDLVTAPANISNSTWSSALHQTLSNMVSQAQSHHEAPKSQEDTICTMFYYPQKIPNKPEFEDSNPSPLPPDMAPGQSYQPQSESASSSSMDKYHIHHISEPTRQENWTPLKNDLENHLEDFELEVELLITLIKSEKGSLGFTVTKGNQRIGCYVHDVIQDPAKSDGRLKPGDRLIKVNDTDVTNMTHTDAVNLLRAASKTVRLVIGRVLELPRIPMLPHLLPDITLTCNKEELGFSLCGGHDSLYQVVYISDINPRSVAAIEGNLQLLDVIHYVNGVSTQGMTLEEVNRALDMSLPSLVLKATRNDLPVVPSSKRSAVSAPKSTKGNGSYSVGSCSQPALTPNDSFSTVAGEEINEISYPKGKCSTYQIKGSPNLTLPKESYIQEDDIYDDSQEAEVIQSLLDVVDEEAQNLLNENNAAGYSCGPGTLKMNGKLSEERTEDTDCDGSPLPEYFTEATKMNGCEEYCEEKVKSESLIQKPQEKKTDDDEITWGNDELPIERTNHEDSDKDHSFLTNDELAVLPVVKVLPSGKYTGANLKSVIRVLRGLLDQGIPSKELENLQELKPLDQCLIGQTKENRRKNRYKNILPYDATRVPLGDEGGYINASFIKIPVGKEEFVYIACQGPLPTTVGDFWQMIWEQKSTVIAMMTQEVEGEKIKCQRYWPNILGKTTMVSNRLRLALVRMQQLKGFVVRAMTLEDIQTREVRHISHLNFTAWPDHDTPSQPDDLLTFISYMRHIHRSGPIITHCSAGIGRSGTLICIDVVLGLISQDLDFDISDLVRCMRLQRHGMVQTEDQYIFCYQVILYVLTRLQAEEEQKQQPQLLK
# Sequence of Serine/threonine-protein phosphatase PP1-alpha catalytic subunit (Homo sapiens) (P62136 whole entry, looked up): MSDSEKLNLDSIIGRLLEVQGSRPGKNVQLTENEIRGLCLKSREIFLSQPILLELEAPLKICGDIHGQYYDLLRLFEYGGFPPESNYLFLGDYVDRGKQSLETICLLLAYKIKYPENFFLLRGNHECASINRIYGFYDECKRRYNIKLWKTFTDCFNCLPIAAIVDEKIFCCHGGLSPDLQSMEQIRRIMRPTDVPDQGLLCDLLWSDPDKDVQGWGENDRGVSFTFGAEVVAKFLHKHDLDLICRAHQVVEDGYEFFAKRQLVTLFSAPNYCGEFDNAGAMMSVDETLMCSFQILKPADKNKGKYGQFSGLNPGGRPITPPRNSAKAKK
# Sequence of human Raf-1 Proto-Oncogene, serine/threonine Kinase (RAF1), RAF1 (gene 5894) (P04049 whole entry, looked up): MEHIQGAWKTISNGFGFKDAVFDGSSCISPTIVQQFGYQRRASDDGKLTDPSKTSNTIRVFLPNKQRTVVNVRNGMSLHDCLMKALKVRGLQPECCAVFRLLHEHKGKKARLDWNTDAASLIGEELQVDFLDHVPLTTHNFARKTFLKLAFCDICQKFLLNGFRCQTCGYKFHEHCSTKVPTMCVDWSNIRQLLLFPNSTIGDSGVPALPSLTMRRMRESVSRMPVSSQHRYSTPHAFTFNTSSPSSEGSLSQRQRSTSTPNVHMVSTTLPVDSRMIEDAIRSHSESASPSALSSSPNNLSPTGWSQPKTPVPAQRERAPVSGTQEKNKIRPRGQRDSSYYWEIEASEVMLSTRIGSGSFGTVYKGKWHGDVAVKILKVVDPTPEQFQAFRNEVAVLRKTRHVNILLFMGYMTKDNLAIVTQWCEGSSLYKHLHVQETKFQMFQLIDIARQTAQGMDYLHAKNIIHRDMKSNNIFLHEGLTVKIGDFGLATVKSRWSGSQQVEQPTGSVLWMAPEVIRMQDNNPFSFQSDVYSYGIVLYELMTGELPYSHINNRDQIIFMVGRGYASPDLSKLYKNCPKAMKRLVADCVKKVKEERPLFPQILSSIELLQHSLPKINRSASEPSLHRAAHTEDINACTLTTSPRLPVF
smiles,measurement,setting,value
CN(C)c1ccc(C(=O)c2ccc(N(C)C)cc2)cc1,AC50,[1],29.1 µM (active)
same,AC50,[2],41.7 µM (active)
CCCCC(CC)COC(=O)c1ccc(C(=O)OCC(CC)CCCC)c(C(=O)OCC(CC)CCCC)c1 (stereo not given),outcome,[1],inactive
Clc1ccc(Cl)c(Cl)c1,outcome,[3],inactive
CCCSC(=O)N(CCC)CCC,outcome,[1],inactive
same,outcome,[4],inactive
Nc1ccc(Cl)cc1N,AC50,[1],12.6 µM (active)
same,AC50,[5],16.2 µM (active)
O=C1CCCO1,outcome,[6],inactive
Cn1cc(-c2ccccc2)c(=O)c(-c2cccc(C(F)(F)F)c2)c1,outcome,[7],inactive
same,AC50,[8],0.115 µM (active)
Oc1ccc2ccc3cccc4ccc1c2c34,AC50,[9],6.65 µM (active)
same,AC50,[10],1.22 µM (active)
same,AC50,[2],1.44 µM (active)
same,AC50,[11],16.5 µM (active)
OCCCBr,AC50,[10],25 µM (active)
same,AC50,[4],13 µM (active)
CCN(CC)N=O,outcome,[9],inactive
same,outcome,[1],inactive
same,outcome,[3],inactive
same,outcome,[12],inactive
same,outcome,[13],inactive
same,outcome,[10],inactive
same,outcome,[2],inactive
same,outcome,[11],inactive
same,outcome,[4],inactive
same,outcome,[14],inactive
CCNS(=O)(=O)C(F)(F)C(F)(F)C(F)(F)C(F)(F)C(F)(F)C(F)(F)C(F)(F)C(F)(F)F,outcome,[9],inactive
same,outcome,[1],inactive
same,outcome,[15],inactive
same,outcome,[16],inactive
same,outcome,[3],inactive
same,outcome,[12],inactive
same,outcome,[13],inactive
same,outcome,[7],inactive
same,outcome,[6],inactive
same,outcome,[8],inactive
same,outcome,[17],inactive
same,outcome,[2],inactive
same,outcome,[4],inactive
CCCCOC(=O)c1ccccc1C(=O)OCc1ccccc1,outcome,[18],inactive
Cc1ccc(N=C=O)cc1N=C=O,outcome,[18],inactive
same,outcome,[19],inactive
CCOc1cccc(C2(N3CCN(c4ccccc4)CC3)CCC(C)CC2)c1 (stereo not given),outcome,[9],inactive
same,outcome,[18],inactive
c1ccc(C2CO2)cc1 (stereo not given),outcome,[1],inactive
N#CC(Br)(Br)C(N)=O,outcome,[19],inactive
C[C@]12C=CC3=C4CCC(=O)C=C4CC[C@H]3[C@@H]1CC[C@@H]2O,AC50,[1],25 µM (active)
same,AC50,[5],9.63 µM (active)
same,outcome,[14],inactive
O=C(Oc1ccc(Br)cc1)N1CCN2CCC1CC2,outcome,[15],inactive
same,outcome,[4],inactive
CO[C@@H]1[C@H](OC(=O)NC(=O)CCl)CC[C@]2(CO2)[C@H]1[C@@]1(C)O[C@@H]1CC=C(C)C,outcome,[10],inactive
CCC12COCN1COC2,outcome,[18],inactive
same,outcome,[3],inactive
same,outcome,[20],inactive
Nc1ccc([N+](=O)[O-])cc1,outcome,[3],inactive
same,outcome,[19],inactive
CC(C)(OOC(C)(C)c1ccccc1)c1ccccc1,outcome,[3],inactive
O=Cc1ccco1,AC50,[6],0.13 µM (active)
c1ccc2c(c1)oc1ccccc12,outcome,[8],inactive
same,outcome,[4],inactive
Clc1ccc(C(c2ccc(Cl)cc2)C(Cl)(Cl)Cl)cc1,outcome,[8],inactive
O=C(O)C1C2CCC(O2)C1C(=O)O (stereo not given),outcome,[4],inactive
N#CC(Br)Br,outcome,[14],inactive
